Assay outcomes (PubChem BioAssay)
RORgamma inh: inhibitors of mouse ROR gamma transcriptional activity; P51450; Drosophila S2 Gal4-RORgamma UAS-luciferase reporter, 20 h; Potency, µM (series often up to 53.6 µM), for the others: at the highest dose activity change, negative = inhibition, usual class: inhibitors; hit rate 5.4% among 310,000; note: potency is the fitted concentration of half-maximal effect; % is set by controls: 0 for no effect and ±100 for the full control effect; nearly all actives have a fitted effect of over 60% in size
Target sequence (P51450 whole entry, looked up, the tested form may be a part): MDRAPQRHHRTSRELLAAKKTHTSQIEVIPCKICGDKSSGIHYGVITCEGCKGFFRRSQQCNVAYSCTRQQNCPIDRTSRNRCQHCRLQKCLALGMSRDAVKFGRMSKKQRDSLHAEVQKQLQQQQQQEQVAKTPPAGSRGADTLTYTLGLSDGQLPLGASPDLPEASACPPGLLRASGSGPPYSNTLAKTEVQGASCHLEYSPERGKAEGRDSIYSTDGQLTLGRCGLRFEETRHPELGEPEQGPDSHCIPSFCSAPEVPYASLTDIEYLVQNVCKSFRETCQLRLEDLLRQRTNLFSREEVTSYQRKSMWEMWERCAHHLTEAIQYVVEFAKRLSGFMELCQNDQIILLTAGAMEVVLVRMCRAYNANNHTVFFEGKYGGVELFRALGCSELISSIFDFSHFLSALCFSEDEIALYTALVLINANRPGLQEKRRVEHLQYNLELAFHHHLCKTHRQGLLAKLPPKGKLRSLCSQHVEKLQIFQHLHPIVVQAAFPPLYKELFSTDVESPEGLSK
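Using a luciferase readout, inhibitors were identified by reduced reporter activity in Drosophila cells coexpressing a copper-inducible Gal4–ROR gamma fusion and UAS-driven Photinus luciferase, incubated 20 hr after 700 uM copper sulfate.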
p53 reactivator: re-activators of mutant p53 | Potency, µM (series often up to 92.2 µM), inactives show at the top dose activity change, positive = activation, actives largely listed as activators | hit rate 0.063% among 320,000 | H1299 p53-A138V BP100-luciferase reporter, luminescence, 24 h | AID 504706; note: potency is the fitted concentration of half-maximal effect; % of control where 0% means no effect; nearly all actives have a fitted effect of over 45% in size
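H1299 (p53-null), stable ts p53-A138V + BP100-Luc; 1000 cells/well, Opti-MEM/10% FBS; cpd 4 pt, 1:5; 24 h, 37 deg C, 5% CO2; detection reagent 10 min RT; luminescence.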
Gal4-VP16 FLuc: Gal4-VP16 reporter inhibition counter-screen. Drosophila S2 Gal4-VP16 UAS-luciferase, luminescence, 20 h. Potency, µM (highest dose often 53.6 µM), inactives show at the top dose activity, negative = inhibition, actives largely listed as inhibitors. hit rate 3.5% among 310,000. AID 2546;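 note: Gal4-VP16 expression switched on by copper sulfate through the metallothionein promoter; potency is the fitted concentration of half-maximal effect; % is set by controls: 0 for no effect and ±100 for the full control effect; nearly all actives have a fitted effect of over 50% in size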
Giardia killer: Giardia lamblia killing. Giardia lamblia trophozoite viability. activity change, % at 7.66 µM, hits read low. hit rate 0.15% among 340,000. AID 540267; in the data active = activity change below about -80%; inconclusive = between about -30% and that limit;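 note: parasites exposed to compound for two days anaerobically before the ATP read; % is set by controls: 0 for no effect and ±100 for the full control effect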
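Luminescence from cellular ATP indicates surviving trophozoites (100 cells/well) following 48 hrs anaerobic compound treatment at 37 deg C; signal develops 15-30 min at room temperature.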
ELG1 repair inh: blocks ELG1-dependent DNA repair in HEK293T cells. HEK293T ELG1-luciferase reporter, luminescence, 16 h; DNA damage induced by 5-fluorouridine. Potency, µM (series often up to 46.1 µM), without a hit: at the top dose activity change, negative = inhibition, most hits filed as inhibitors. hit rate 2.3% among 330,000. AID 504467; note: potency is the fitted concentration of half-maximal effect; % is set by controls: 0 for no effect and ±100 for the full control effect; nearly all actives have a fitted effect of over 55% in size
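In this reporter screen, reduction of luminescence relative to DMSO vehicle indicated activity. Compounds and 5-fluorouridine were added together to 2,000 cells per well, incubated for 16 hr at 37 °C, then developed with ONE-Glo.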
BRCA1 expr act: BRCA1 expression activation. MCF7-BRCA1-FFLuc reporter, luminescence, 48 h; response scale: scaled: vehicle 0%, 10 µM genistein 100%. Potency, µM (doses to about 46.1 µM), inactives show at the highest dose activation, actives largely listed as activators. hit rate 1.1% among 380,000; note: potency is the fitted concentration of half-maximal effect; nearly all actives have a fitted effect of over 80% in size
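Activators of BRCA1 expression were detected as increased firefly luciferase luminescence in engineered MCF7 cells after 48 h compound incubation. Signals were scaled to genistein 10 microM as full activation.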
Numbers without * were called inactive; ? = inconclusive; · = not tested or not shown; [ ] = remark or other dose. A selection: hits, their analogues and other compounds. The true share with any hit is near 7.6%. Unless noted, calls come from the whole dose curve; as a rule, active = well fitted curve in the direction sought with a large enough effect; inconclusive = small, poorly fitted or top-dose-only effect, or another doubt; inactive = no such curve, though single readings can be large; an effect the other way counts as inactive or inconclusive.

SMILES | RORgamma inh | p53 reactivator | Gal4-VP16 FLuc | Giardia killer | ELG1 repair inh | BRCA1 expr act
Cc1ccc(NC(=O)NCCSc2ccc(C)cc2)cc1 | 25% | -3% | -7% | -5 | 6% | 0%
CN(C(=O)c1cccc(NC(=O)C2CCN(C(=O)OC(C)(C)C)CC2)c1)C1CCCCC1 | · | -5% | · | 8 | 23µM* | -13%
COc1ccc2c(c1)O/C(=C\c1ccccc1C)C2=O | ? | ? | ? | 0 | ? | 13µM*
O=C(Cc1c[nH]c2ccccc12)N1CCc2ccccc21 | 37% | 29% | -2% | -8 | ? | 11µM*
CCN(CC)S(=O)(=O)c1ccc(/C=C/C(=O)Nc2ccc(N3CCOCC3)cc2)cc1 | 36% | -4% | 1% | 18 | 5.2µM* | -32%
Cc1ccc(C(=O)Nc2nccc(C)n2)cc1 | -13%[1.91 µM] | ? | 2% | -4 | ? | 56%
Cc1c(C(=O)NC2CCC(C)CC2)oc2ccccc12 (centres undefined) | 16% | ? | -13% | -1 | ? | 5µM*
O=C(CCc1nnc(CCC2CCCCC2)o1)NCCn1cccn1 | -2% | 4% | -26% | 20 | 8% | 3%
COc1cc(C(=O)Oc2cccc(/C=N/NC(=O)c3cccnc3)c2)cc(OC)c1OC | -24% | 1% | -5% | 10 | ? | -42%
COc1ccc(Cl)cc1NC(=O)c1cnc2n(c1=O)CCS2 | 17% | 3% | 0% | -2 | 15% | 1%
Brc1ccc(CNCc2cccs2)cc1 | 4% | ? | 2% | 4 | 1% | -4%
COc1ccc(-c2nn(-c3ccccc3)cc2CNC(=O)c2cccc([N+](=O)[O-])c2)cc1 | ? | -3% | 8.9µM* | 15 | ? | -23%
O=S(=O)(NC1CC1)c1ccc(Cl)cc1F | -29% | 9% | -6% | 31 | 7% | -9%
O=C(NCCCn1ccnc1)c1ccc(N2CCCCCC2)c([N+](=O)[O-])c1 | 12% | 4% | 5% | 5 | 9.2µM* | -40%
C[C@H](NC(=O)c1nc[nH]c1C(=O)N[C@H](C)c1ccccc1)C(=O)OCc1ccccc1 | -5% | -15% | 3% | 31 | ? | 6%
Oc1ccccc1-c1nc(NCc2ccco2)c2ccccc2n1 | -27% | 10% | -10% | -9 | -17% | -19%
CCC(C)[C@H]1CNC(=S)N1CCc1cc(C(F)(F)F)cc(C(F)(F)F)c1 (some centres undefined) | 2.2µM* | 4% | 4µM* | -16 | 3% | -29%
COc1ccccc1CNC(=O)CN(C)S(=O)(=O)c1ccc(F)cc1 | -29% | 4% | 22% | -15 | 0% | -11%
FC(F)(F)c1cccc(-n2cc(-c3ccccc3)[nH]c2=S)c1 | 2.8µM* | 3% | ? | 8 | 17% | -27%
CC(C)Oc1cc(F)ccc1-c1cc(C(=O)Nc2ccc(C(C)C)cc2)[nH]n1 | · | · | · | · | · | -12%
COc1cc(C(=O)Nc2cc(OC)c(OC)c(OC)c2)ccc1OCc1c(C)noc1C | · | -5% | · | -8 | -14% | -47%
Cc1cc(C)n(-c2cc(N3CCOCC3)ncn2)n1 | -6% | 0% | 4% | 0 | 1% | -5%
COc1ccc(C)cc1NC(=S)NNC(=O)c1c(Br)cnn1C | 2µM* | -3% | -19% | 12 | ? | 0%
CC(C)C[C@H](NC(=O)c1nc[nH]c1C(=O)NCc1ccc(CNC(=O)OC(C)(C)C)cc1)C(=O)OC(C)(C)C | 13µM* | · | ? | 11 | ? | -71%
COc1ccc(C2CC(c3ccccc3)=NN2C(=O)COC(=O)c2cccc(O)c2)cc1 (centres undefined) | · | 7% | · | 1 | 16µM* | -89%
SMILES | RORgamma inh | p53 reactivator | Gal4-VP16 FLuc | Giardia killer | ELG1 repair inh | BRCA1 expr act
C[C@@]12CCC=C[C@H]1[C@H](c1ccc(F)c(/C=C/c3ccccc3)c1)N(Cc1ccccc1)C2=O | 8% | 6% | -6% | 13 | -1% | 13%
CSCCC(=O)N1CCCC(CO)(CCCc2ccccc2)C1 (centres undefined) | 23% | · | -8% | -22 | -4% | 3%
Cc1ccccc1Nc1nc2ccccc2s1 | ? | ? | ? | -12 | ? | 3.5µM*
CCOc1ccc(NC(=O)c2ccc(NC(=O)COC(=O)Cc3ccc(OC)cc3)cc2)cc1 | 13% | 5% | 14% | -8 | ? | 4.5µM*
CC(/C=N/NC(=O)c1cc(-c2cccnc2)nc2c1c(C)nn2-c1ccccc1)=C\c1ccccc1 | ? | -10% | -3% | -6 | 5.8µM* | -39%
COc1ccc(CCn2nc(C)c([N+](=O)[O-])c2C)cc1 | -39% | 28% | 20% | 3 | ? | 8.9µM*
CCc1nc2ccc(C(=O)O)cc2nc1CC | 0.71µM* | 10% | ? | 5 | ? | 6%
Cc1[nH]n(-c2ccccc2)c(=O)c1/C=N/N(c1ccccc1)c1ccccc1 | 5.6µM* | 0% | ? | -11 | ? | 0%
Cc1noc(C)c1-c1ccc2ncnc(NCc3ccccc3)c2c1 | 2.8µM* | · | -10% | · | · | ·
CC(C)n1cc(/C=N\NC(=O)c2cc3c(ccc4ccccc43)o2)c2ccccc21 | ? | ? | -25% | 9 | -1% | 46%
CCOC(=O)C1=NOC(CNc2ncc(C(F)(F)F)cc2Cl)C1 (centres undefined) | -16% | 15% | -1% | ? | 13% | -15%
COc1cc(Cl)c(C)cc1NC(=S)NN | 2.5µM* | 0% | ? | -18 | -26% | -25%
Cc1c(NC(=O)c2ccc(Br)o2)cccc1C(=O)O | 3% | 11% | -22% | -11 | ? | 3.5µM*
CCOC(=O)Cc1csc(NC(=O)Nc2cccc(Cl)c2)n1 | 40% | 26% | 4% | -1 | -19% | 27%
CCOc1ccc(C(=O)Nc2nnc(NC(=S)Nc3ccccc3)s2)cc1 | 0.35µM* | 5% | 1.6µM* | -28 | 25% | 71%
COCc1nnc(NC(=O)c2ccc(S(=O)(=O)N3CCCCCC3)cc2)o1 | 2.2µM* | 2% | 0.28µM* | -6 | ? | -35%
COc1ccc(-c2noc(CCC(=O)Nc3cccnc3)n2)cc1 | ? | 27% | -11% | 14 | 15% | 2%
COc1ccc(Cc2nc3ccccc3n2CC(=O)N/N=C/c2ccc(O)cc2)cc1OC | 11% | -12% | -5% | -20 | 0% | -8%
O=C(c1ccco1)N1N=C(c2ccc(Cl)cc2)CC1(O)C(F)(F)F (centres undefined) | ? | 4% | 5.6µM* | ? | -27% | -19%
CNC(=O)c1cccc(NC(=O)c2cc(-c3ccccc3)nc3c2cnn3C(C)C)c1 | · | -9% | · | -15 | 7.9µM* | -49%
Cc1cc(C)nc(N2CCCC(C(=O)NCC(c3ccccc3)c3ccccc3)C2)n1 (centres undefined) | 15% | -5% | -16% | -5 | 23µM* | -19%
COc1ccccc1C(=O)C1CCCN(C(=O)c2cn3cc(Cl)ccc3n2)C1 (centres undefined) | ? | 1% | -5% | 6 | ? | -5%
COc1ccc(C(=O)Nc2nc(CC(=O)NCc3c(F)cccc3F)cs2)cc1 | · | · | · | · | · | 94%
